Fam108B counter: blocks mouse Fam108B hydrolase in RBBP9 counter-screen. recombinant Fam108B, FP-Rh probe fluorescence polarization. inhibition, % at 9.51 µM. actives 0.33% (n = 300,000);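 active = inhibition above the screen mean inhibition plus 3 SD, computed separately per campaign, cut at about 18% in these data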;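 also: inhibitors lower polarization as less probe binds the enzyme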
PREPL inhibitor: inhibitors of human prolyl oligopeptidase-like enzyme PREPL; recombinant PREPL, fluorescence polarization activity-based probe; actives 0.68% (n = 320,000); AID 2751; inhibition, % at 5.96 µM; Q4J6C6; in the data active = inhibition above about 43%
Target sequence (Q4J6C6 whole entry, looked up): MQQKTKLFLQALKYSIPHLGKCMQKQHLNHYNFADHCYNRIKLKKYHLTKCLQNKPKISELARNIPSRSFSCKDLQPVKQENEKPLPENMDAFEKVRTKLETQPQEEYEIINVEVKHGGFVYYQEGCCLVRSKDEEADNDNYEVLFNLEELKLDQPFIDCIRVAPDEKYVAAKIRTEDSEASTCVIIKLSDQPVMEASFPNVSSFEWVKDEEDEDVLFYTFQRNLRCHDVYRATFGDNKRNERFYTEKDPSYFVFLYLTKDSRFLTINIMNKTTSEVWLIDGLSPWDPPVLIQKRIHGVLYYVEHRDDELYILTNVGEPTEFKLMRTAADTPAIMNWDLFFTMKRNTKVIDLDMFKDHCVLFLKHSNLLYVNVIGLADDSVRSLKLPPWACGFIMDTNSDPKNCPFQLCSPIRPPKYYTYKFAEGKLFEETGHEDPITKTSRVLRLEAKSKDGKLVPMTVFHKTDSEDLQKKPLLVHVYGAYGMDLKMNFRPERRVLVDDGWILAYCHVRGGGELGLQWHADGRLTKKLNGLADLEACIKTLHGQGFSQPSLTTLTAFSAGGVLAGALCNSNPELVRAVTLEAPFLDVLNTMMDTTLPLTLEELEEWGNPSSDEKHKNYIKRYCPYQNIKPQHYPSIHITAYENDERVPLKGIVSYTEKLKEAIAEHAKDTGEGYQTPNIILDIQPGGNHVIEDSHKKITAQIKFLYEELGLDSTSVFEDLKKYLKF
LYPLA2 counter: counter-screen for PME1 inhibitors: inhibitors of human LYPLA2 | recombinant LYPLA2, FP-Rh probe fluorescence polarization | inhibition, % at 5.9 µM | actives 0.38% (n = 320,000) | AID 2177;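 active = inhibition above the screen-wide mean plus 3 SD, limit set per campaign, cut at about 26% in these data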
PME-1 inh: blocks human protein phosphatase methylesterase 1; actives 0.53% (n = 320,000); AID 2130; recombinant PME-1, FP-Rh probe fluorescence polarization; inhibition, % at 5.9 µM; Q9Y570;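 active = inhibition above the campaign mean of all compounds plus 3 SD, cut at about 26% in these data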;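 also: competitive labeling of PME-1 active site by serine hydrolase directed probe; inhibitors block probe labeling so polarization falls and inhibition rises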
LYPLA1 counter: counter-screen for PME1 inhibitors: inhibitors of human LYPLA1. O75608. recombinant LYPLA1, FP-Rh probe fluorescence polarization. inhibition, % at 5.9 µM. actives 0.16% (n = 320,000). AID 2174;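 active = inhibition above the mean of all tested compounds plus 3 SD, set per campaign, cut at about 14% in these data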;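 also: inhibitors block serine hydrolase probe labeling of LYPLA1 so polarization falls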
LYPLA1 conf: counter-screen for PME1 inhibitors: confirmation of human LYPLA1 inhibitors | shares compounds with LYPLA1 counter | AID 2233 | actives 69% (n = 480) | inhibition, % at 5.9 µM | recombinant LYPLA1, FP-Rh probe fluorescence polarization;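 active = mean inhibition across replicates above the hit cutoff set in the primary screen, cut at about 15% in these data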;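 also: loss of FP-Rh probe labeling of LYPLA1 seen as lower polarization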
Hits are given with their value; . = inactive; / = no result shown; ! = not confirmed by another sample. Only some compounds are listed: those with a hit (about 1.3% of all), similar ones and a draw of the others.

SMILES | Fam108B counter | PREPL inhibitor | LYPLA2 counter | PME-1 inh | LYPLA1 counter | LYPLA1 conf
CCCNC(=O)Cn1cnc2sc(C(=O)N3CCN(Cc4ccc5c(c4)OCO5)CC3)c(C)c2c1=O | . | . | . | . | . | /
CN(CC(=O)Nc1cccc(F)c1)C(=O)/C=C/c1cn(Cc2ccccc2)nc1-c1cccnc1 | . | . | . | . | . | /
COC(=O)C1CCN(c2c([N+](=O)[O-])cc(C(F)(F)F)cc2[N+](=O)[O-])CC1 | . | . | . | . | 32 | 33
COc1ccc(N)c2c1C(=O)c1ccccc1C2=O | . | . | . | . | 20 | 14
O=C(CCC(=O)NCCCc1ccccc1)NCCCc1ccccc1 | . | . | . | . | . | /
CC(=O)N1CCN(C(=O)c2ccc3oc(CCCc4ccccc4)nc3c2)CC1 | . | . | . | . | . | /
CCC(=Nc1ccc(N)cc1)C1=C(O)C(C(=O)OC)C(C)(C)CC1=O (centres undefined) | . | . | . | 26 | 21 | .
CN(C(=O)c1ccc(NC(=O)Cc2cccc(NC(=O)C3CCCN(C(=O)CCc4ccccc4)C3)c2)cc1)C1CCCC1 (centres undefined) | / | . | . | . | . | /
Cc1nn(C)c(NC(=O)c2ccccc2Cl)c1Cl | . | . | . | . | . | /
COc1ccc(N2CCN(C(=O)c3cc(=O)c4cc(C)c(C)cc4o3)CC2)cc1 | . | . | . | . | . | /
Cc1ccc(-n2c(SCC(=O)Nc3cccc(S(=O)(=O)NC4=NCCCCC4)c3)nc3ccccc3c2=O)cc1C | . | . | . | . | . | /
CC1=CC(C)(C)N2C(=O)C(=Nc3ccc(O)cc3)c3cccc1c32 | . | . | . | 44 | 17 | .
Cc1cc(Nc2ccc(O)cc2)ccc1N | / | . | . | 36 | 16 | .
CN1CCN(C2=NC(=O)/C(=C/c3cn[nH]c3-c3ccccc3)S2)CC1 | . | . | . | . | . | /
COc1ccc(-c2nc(CC(=O)Nc3cccc(S(=O)(=O)NC4=NCCC4)c3)cs2)cc1 | / | . | . | . | 16 | .
NC(=O)Cn1c(=O)n(CCC(=O)Nc2ccc(F)cc2)c(=O)c2sccc21 | . | . | . | . | . | /
CCOc1ccc(C2OC34CCCCC3C(C#N)(C#N)C2(C#N)C(=N)O4)cc1OC (centres undefined) | . | . | . | . | 21 | .
O=C(CCNc1ccc(Cc2ccncc2)cc1)c1cccc([N+](=O)[O-])c1 | . | . | . | . | 18 | 36
O=C(CCCOc1ccccc1)Nc1cccc(S(=O)(=O)N2CCCCCC2)c1 | / | . | . | . | . | /
O=C(O)CCCCCCCCCCCc1ccccc1 | . | . | . | . | 18 | 27
COC/C=C/C1=CC2=CC(=O)C(C)(OC(=O)c3cnc4ccccc4n3)C(=O)C2=CO1 (centres undefined) | . | . | . | . | 22 | .
CCOc1ccc(CNC(=O)c2ccccc2NC(=O)C2=CSCCO2)cc1 | . | . | . | . | . | /
CC(C)N(Cc1ccccc1)C(=O)CN1C(=O)NC(Cc2ccccc2)(c2ccccc2)C1=O (centres undefined) | . | . | . | . | . | /
O=C(COC(=O)C1CC2C=CC1C2)Nc1cccc(S(=O)(=O)N2CCCCCC2)c1 (centres undefined) | . | . | . | . | 37 | 46
O=C(c1ccc(Cn2c(=O)[nH]c3ccccc3c2=O)cc1)N1CCN(c2ccccn2)CC1 | . | . | . | . | . | /
SMILES | Fam108B counter | PREPL inhibitor | LYPLA2 counter | PME-1 inh | LYPLA1 counter | LYPLA1 conf
COc1ccc(OC)c2c1C(=O)c1ccccc1C2=O | . | . | . | 28 | 22 | .
Cc1cc(SCC(=O)Nc2cccc(S(=O)(=O)NC3=NCCCCC3)c2)nc2ccccc12 | . | . | . | . | 19 | 29
CC(C)(C)[C@H]1COC(=O)[C@@H](Cc2ccc(F)cc2)CC/C=C/C[C@@H](CC(=O)N[C@@H](CO)Cc2ccccc2)C(=O)N1 | / | . | / | / | / | /
O=C(COC(=O)C1CC2C=CC1C2)Nc1cccc(S(=O)(=O)N2CCCCC2)c1 (centres undefined) | . | . | . | . | 16 | 28
Cc1ccc(S(=O)(=O)N(C)c2ccc(C(=O)Nc3cccnc3)cc2)cc1 | . | . | . | . | . | /
CC1CC1C(=O)OCC(=O)N(C)CC(=O)Nc1ccc(F)cc1 (centres undefined) | / | . | / | / | / | /
CC1CCCC(C)N1c1ccc(S(=O)(=O)N2CCOCC2)cc1Cl (centres undefined) | . | . | . | . | . | /
COc1cc(OC)cc(C(=O)OC/C(O)=C(\C#N)c2nc3ccccc3[nH]2)c1 | . | . | . | . | . | /
C=C[C@]1(C)C[C@@H](OC(=O)CSCCN(CC)CC)[C@]2(C)C(C)CC[C@]3(CCC(=O)[C@H]32)[C@@H](C)[C@@H]1O (some centres undefined) | . | . | . | . | 15! | .
COc1ccc(CCNC(=O)c2cc3c(=O)n4ccccc4nc3n(CCN3CCOCC3)c2=N)cc1 | . | . | . | . | . | /
C(=N\Nc1nc(Nc2ccccc2)nc(N2CCOCC2)n1)/c1c[nH]c2ccccc12 | . | . | . | . | . | /
CC(=O)c1ccc(N2CCN(C(=O)c3cccc(Oc4ccccc4)c3)CC2)cc1 | . | . | 67 | . | 48 | 62
CC(NC(=O)c1ccco1)C(=O)N1CCN(c2cccc(C(F)(F)F)c2)CC1 (centres undefined) | / | . | . | . | 34 | 45
COc1ccc(NC(=S)N2CCC(NC(=O)c3ccco3)CC2)cc1 | . | . | . | . | . | /
Cc1[nH][nH]c(=O)c1N=Nc1ccc(Br)c(Cl)c1 | . | . | . | . | 24 | 18
CCn1c(CSc2nc3ccccc3[nH]2)nc2cc(C(=O)O)ccc21 | . | . | . | . | 20 | .
COc1ccc(S(=O)(=O)Nc2ccc(Cc3ccncc3)cc2)cc1OC | . | . | . | . | 20 | 28
COc1ccc(S(=O)(=O)N2CCC(C(=O)N[C@H](C(=O)N3CCCCCC3)C(C)C)CC2)cc1 | . | . | . | . | . | /
Cc1cc(O)ccc1N/C=C1\CCCC1=O | . | . | . | . | 19 | .
Cc1cc(C)n(CCC(=O)N2CCCC(N3CCN(c4cccc(Cl)c4)CC3)C2)n1 (centres undefined) | . | . | . | . | . | /
CCOC(=O)c1ccc(N2C(=O)c3n[nH]c(C)c3C2c2ccc(OC)c(OC)c2)cc1 (centres undefined) | . | . | . | . | 29 | 42
CCOC(=O)[C@@H]1[C@H]2COc3ccccc3[C@@H]2N2C(=O)N(c3ccc(OC)cc3)C(=O)[C@@]12C | . | . | . | . | . | /
Fc1ccccc1NC(=S)NCc1ccc2c(c1)OCO2 | . | . | . | . | . | /
CCOC(=O)c1nn(-c2ccccc2)c(-c2ccccc2)c1C(=O)c1ccccc1 | . | . | . | . | 18 | .
CCCCc1cc(=O)oc2cc(OCc3nn[nH]n3)c(Cl)cc12 | . | . | . | . | 22 | 21
COc1ccccc1Nc1nc(-c2cccc(N3C(=O)c4ccccc4C3=O)c2)cs1 | . | . | . | . | . | /

High-throughput results from PubChem BioAssay.
